Our source for the Potency and outcome values is PubChem BioAssay (NCATS).

In test [1] the target is Tyrosine-protein kinase Yes (Homo sapiens) (UniProt P07947). The test can be described thus: qHTS for small molecule inhibitors of Yes1 kinase: Primary Screen (AID 686947). Further: nearly all actives have a fitted effect of over 60% in size. Further: potency means the concentration at half of the fitted maximal effect. A digest of the protocol:
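In this qHTS format, inhibition is expressed relative to DMSO controls with enzyme (maximum) and without enzyme (minimum). The 60 min room-temperature reaction uses 0.1 mM ATP, with ADP detected by luminescence.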
For orientation: Quantitative high-throughput screening tests each substance at several concentrations.

A short description of test [2]: qHTS for small molecule inhibitors of Yes1 kinase: Counter Assay (AID 686950).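 Further: no kinase present so only ADP-Glo detection of a fixed ADP amount is tested; luminescence from ADP-Glo reporting ADP in a fixed ATP and ADP mixture; series mostly up to about 77 µM.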 A digest of the protocol: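 Measuring interference with ADP-Glo, the assay ran 60 min at room temperature on an ATP/ADP mix lacking enzyme. Values were normalized to ATP-plus-ADP (maximum) and ATP-only (minimum) DMSO controls.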

Each structure is given as a SMILES string. Values joined by “and” are separate entries in the source; they are usually repeats but may differ in a detail not shown here. Equal values may be shown once. Records with an inconclusive call do not appear. Where a call stands in place of a potency, no number is given. Active and inactive are the calls of the source. The call rests on the fitted dose curve; in most records, active means well fitted curve in the direction sought with a large enough effect; inconclusive means small, poorly fitted or top-dose-only effect, or another doubt; inactive means no such curve, though single readings can be large; an effect the other way counts as inactive or inconclusive.

Tyrosine-protein kinase Yes (Homo sapiens), sequence (P07947 whole entry, looked up): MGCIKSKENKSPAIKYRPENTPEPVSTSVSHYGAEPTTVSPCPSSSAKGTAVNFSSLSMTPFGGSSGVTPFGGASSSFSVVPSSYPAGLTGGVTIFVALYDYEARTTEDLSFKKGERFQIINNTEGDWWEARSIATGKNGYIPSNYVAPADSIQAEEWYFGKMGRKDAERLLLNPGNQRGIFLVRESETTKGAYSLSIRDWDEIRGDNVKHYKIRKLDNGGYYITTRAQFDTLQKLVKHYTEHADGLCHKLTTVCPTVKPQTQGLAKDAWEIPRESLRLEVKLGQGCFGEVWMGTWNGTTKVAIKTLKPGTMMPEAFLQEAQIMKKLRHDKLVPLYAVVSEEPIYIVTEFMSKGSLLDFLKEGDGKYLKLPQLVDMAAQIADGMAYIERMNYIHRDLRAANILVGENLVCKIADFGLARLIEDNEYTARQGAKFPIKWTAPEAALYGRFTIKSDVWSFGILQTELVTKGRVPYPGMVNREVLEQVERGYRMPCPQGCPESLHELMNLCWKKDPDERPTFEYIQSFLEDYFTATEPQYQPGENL

`O=C(OC1CNC(C#Cc2cc3ncnc(Nc4ccc(OCc5cccc(F)c5)c(Cl)c4)c3s2)C1)N1CCOCC1` (stereo unspecified): the Potency in test [1] was 6.54 µM (active). The call in test [2] was inactive. `CC1=C(C(=O)Nc2cc(Cl)c3[nH]ncc3c2)C(c2ccc(C(F)(F)F)cc2)CC(=O)N1` (stereo unspecified): in test [1], the Potency is 2.6 µM (active). Further, the call in test [2] was inactive. Regarding `Cc1ccc(NC(=O)c2ccoc2)cc1-c1ccc(C(=O)NCC2CC2)cc1`, in test [2], the compound was classed as inactive. On to `CS(=O)(=O)CCNCc1nc(-c2ccc3ncnc(Nc4ccc(F)c(Cl)c4)c3c2)cs1`, for which, in test [1], the Potency is 4.63 µM (active). In test [2], the compound was called inactive. The corresponding values for `CCS(=O)(=O)c1ccc(OC)c(Nc2ncc(-c3cccc(C(C)=O)c3)o2)c1` are 0.292 µM (active) and “inactive”. For `Cc1nnc(-c2ccc(C)c(-c3ccc(C(=O)NCc4ccc(Cl)cc4)cc3)c2)o1`, in that order: “inactive” and “inactive”. For `Oc1cccc(-c2nc(-c3ccccc3)[nH]c2-c2ccncc2)c1`, in that order: 0.923 µM (active) and “inactive”. As to `CCn1c(-c2nonc2N)nc2cnc(Oc3cccc(NC(=O)c4ccc(N(C)C)cc4)c3)cc21`, in test [1], the Potency result is “inactive”. For the same compound, in test [2], the result was inactive. Turning to `NS(=O)(=O)c1ccc(N=Nc2c(O)[nH]c3ccc(Cl)cc23)cc1`, the Potency in test [1] is 36.8 µM (active). Further, the outcome in test [2] was inactive.

For `NS(=O)(=O)c1ccc(Nc2cc(-c3ccc(O)c(F)c3)[nH]n2)cc1`, the Potency in test [1] is 5.82 µM (active). The outcome in test [2] was inactive.

In the case of `COc1cccc(-n2ncc3c(NN=Cc4ccc(F)cc4)ncnc32)c1`, the Potency in test [1] is 0.582 µM (active). Besides, the compound was classed as inactive in test [2]. With `c1cc(-c2cnn3nc(N4CCOCC4)ccc23)nc(NC2CC2)n1`, the compound was classed as inactive in test [2]. As to `Nc1nc(-c2ccc3c(c2)C(=Cc2cc(Br)c(O)c(Br)c2)C(=O)N3)cs1`, the Potency in test [1] was 1.46 µM (active). Besides, the compound was called inactive in test [2].

`COc1ccc2ncnc(Nc3ccc(OCc4ccccc4)cc3)c2c1`: the Potency in test [1] is 0.733 µM (active). Also, the compound was called inactive in test [2].

For `O=S1CCN(Cc2ccc(-c3ccc4ncnc(Nc5ccc(OCc6ccccc6)c(Cl)c5)c4c3)o2)CC1`, the Potency in test [1] was 0.368 µM (active). The compound was classed as inactive in test [2]. The corresponding values for `COc1cccc(-n2nc(C)c3c(NN=C(C)c4ccncc4)ncnc32)c1` are “inactive” and “inactive”. Consider `CN1CCC(C(=O)Nc2n[nH]c3nc(-c4ccc(O)cc4)c(Br)cc23)CC1`, for which the Potency in test [1] was 36.8 µM (active) and 23.2 µM (active). Also, the result in test [2] was inactive. Regarding `CC(C)c1ccc(-c2cc(-c3cn[nH]c3-c3ccccn3)ccn2)cc1`, the Potency in test [1] is 23.2 µM (active). Also, in test [2], the result was inactive.

For the compound `NCc1ccc(-c2nc(-c3ccc(Cl)c(O)c3)c(-c3ccncc3)[nH]2)cc1`, the Potency in test [1] was 0.328 µM (active). Also, the outcome in test [2] was inactive. Take `ON=C1CCc2cc(-c3nc(C4CCNCC4)[nH]c3-c3ccncc3)ccc21`: the Potency entry in test [1] is “inactive”. For the same compound, in test [2], the call was inactive. As for `COc1cc2c(cc1Nc1nc(Nc3ccsc3C(N)=O)c3cc[nH]c3n1)N(C(=O)CN(C)C)CCC2(C)C`, in test [2], the call was inactive.

On to `Nc1ncnc2occ(-c3ccc(NC(=O)Nc4cc(C(F)(F)F)cc(C(F)(F)F)c4)cc3)c12`, for which the Potency in test [1] is 3.68 µM (active). For the same compound, the compound was classed as inactive in test [2].

As for `CC1(C)CC(n2cnc(-c3ccc(F)cc3)c2-c2ccnc(N)n2)CC(C)(C)N1`, in test [1], the Potency was 5.19 µM (active). Further, in test [2], the compound was classed as inactive. The corresponding values for `Cc1ccc(NC(=O)c2ccnc(N3CCCC3)c2)cc1-c1ccc(C(=O)NCC2CC2)cc1` are “inactive” and “inactive”. With `NS(=O)(=O)c1ccc(N=Nc2c(O)[nH]c3ccc(-c4cnco4)cc23)cc1`, the Potency result in test [1] was “inactive”. In addition, in test [2], the call was inactive. In the case of `Cc1ccc2c(-c3ccnc(Nc4cccc(C(F)(F)F)c4)n3)c(-c3ccccc3)nn2n1`, the Potency in test [1] is 0.146 µM (active). Also, in test [2], the result was inactive. For the compound `CN1CCN(CCCNc2nc3ccc(Oc4ccc(NC(=O)Nc5cc(C(F)(F)F)ccc5F)cc4)cc3[nH]2)CC1`, the call in test [2] was inactive.

Turning to `CC(=O)Nc1cccc(C#Cc2cncnc2Nc2ccc(OCc3cccc(F)c3)c(Cl)c2)c1`, the Potency in test [1] was 23.2 µM (active). In test [2], the compound was called inactive. In the case of `COc1cc(C=NNc2ncnc3[nH]ncc23)ccc1O`, the Potency in test [1] is 0.232 µM (active). The result in test [2] was inactive. The corresponding values for `COc1cc(Nc2ncc(-c3ccccc3)o2)cc(OC)c1OC` are 0.328 µM (active) and “inactive”. For the compound `COc1cc(N2CCN(C(C)C)CC2)ccc1Nc1nc(Nc2ccc(F)cc2C(=O)NCC(O)CO)c2cc[nH]c2n1` (stereo unspecified), the Potency entry in test [1] is “inactive”. Further, the call in test [2] was inactive. With `N#Cc1c(NC(=O)c2ccc(F)cc2)sc2c1CCCC2`, the Potency entry in test [1] was “inactive”. Also, the compound was classed as inactive in test [2]. With `FC(F)(F)c1cccc(Nc2nccc(-c3cnn4nc(-c5ccccc5)ccc34)n2)c1`, the Potency in test [1] was 14.6 µM (active). The compound was called inactive in test [2]. The corresponding values for `O=C(OC1CNC(C#Cc2cc3ncnc(Nc4ccc(Cc5ccccc5)cc4)c3s2)C1)N1CCOCC1` (stereo unspecified) are 2.07 µM (active) and “inactive”. On to `CNC(=O)c1cncc(C=Cc2ccccc2Cl)c1`, for which the Potency in test [1] was 8.23 µM (active). Further, in test [2], the compound was classed as inactive.
